Assay results as given in PubChem BioAssay (NCI).
About 83,000 compounds went through this panel and 20% of them were active in at least one assay; those are over-represented in the sample as a whole.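 Note: values are percent growth. 100 is the growth of untreated cells, values between 100 and 0 indicate rising inhibition; between -100 and 0 indicates cell death.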 Unmarked numbers belong to inactive results. Calls of active or inactive are those of the source. How the source made its calls: active means growth percent below 10; inactive means the rest.

Tested on: HL-60(TB) leukemia
Experiment: NCI-60 one-dose screen, 48 h (100 = growth as untreated, 0 = no growth, -100 = all killed)
Details: 10 µM unless noted

SMILES	growth
Cc1sc2nc(NCCN)[nH]c(=O)c2c1C	115%
CCCCCCCCCCCC1=NC(C)(C)CN1CC(C)O (stereo not given)	-15.1% (active)
O=C(O)C(=Cc1c2ccccc2cc2ccccc12)C(=O)O	110%
CC1=C(N2CCOCC2)C(N2CCOCC2)=C(C)C(=O)C1=O	97.3%
O=S1(=O)NCCN1CCNc1nccc(-c2c(-c3cccc(O)c3)nc3sccn23)n1	111%
COc1ccc(S(=O)(=O)NCCNc2nccc(-c3c(-c4ccccc4)nc4sccn34)n2)cc1	25.4%
O=S(=O)(c1cc(Cl)ccc1O)c1cc(Cl)ccc1O	74.2%
CCC(CC)(N(CC(=O)O)CC(=O)O)C(CC)(CC)N(CC(=O)O)CC(=O)O	79.1%
O=C(/C=C/c1ccco1)c1cccc(Nc2nc(Nc3ccccc3)nc(Nc3ccccc3)n2)c1	91.1%
O=C(Nc1cccc(-n2cc(-c3ccncc3)c(-c3ccc(Cl)c(O)c3)n2)c1)c1ccc(N2CCOCC2)c(C(F)(F)F)c1	51.6%
COC(=O)Nc1nc2ccc(S(=O)c3ccccc3)cc2[nH]1 (stereo not given)	22.7%
Cc1cc2c(-c3nc4ccccn4c3NC34CC5CC(CC(C5)C3)C4)c(O)c(O)cc2c(O)c1-c1c(C)cc2c(-c3nc4ccccn4c3NC34CC5CC(CC(C5)C3)C4)c(O)c(O)cc2c1O	5.04% (active)
COc1ccc(CN2C(=O)OC(C)(COC(C)=O)C2=O)cc1 (stereo not given)	101%
COc1ccc(-c2nn(-c3ccc(NC(=O)c4cc(C(F)(F)F)cc(C(F)(F)F)c4)cc3)cc2-c2ccncc2)cc1Cl	73.6%
NC(N)=NC(N)=NCCCc1ccccc1	55.7% [100 µM]
CCOC(=O)c1cnn2c(-c3ccc(Cl)cc3)nc(NCc3ccccc3)nc12	82.7%
CCOC(=O)CSc1nc(-c2cc(OC)ccc2OC)cc(-c2ccc(OC)cc2)c1C#N	98.5%
CCOC(=O)c1c(C)oc2ncnc(N3CCN(C(=O)COc4ccc(SC)cc4)CC3)c12	97.2%
CCO/C=N/C1=C(C#N)C(c2ccc(Cl)cc2)c2sc3c(F)cccc3c2O1 (stereo not given)	56.2%
C=CCn1c(SCC(=O)Nc2ccc(C(=O)/C=C/c3ccc(Cl)cc3)cc2)nnc1-c1cc(OC)c(OC)c(OC)c1	97.7%

SMILES	growth
COc1ccc(S(=O)(=O)N(C(C)=O)c2ccccc2/C=C/c2cc[n+]([O-])cc2)cc1	-27.6% (active)
CC1(C)OC2OC3C(CN)OC(c4ccccc4)OC3C2O1 (stereo not given)	49.3%
Cc1ccccc1NC(=O)Oc1ccc(Cl)cc1C(=O)c1ccccc1	103%
OCC(O)C(O)C(O)C(/C=N/Nc1ccccc1)=N/Nc1ccccc1 (stereo not given)	98.6%
C/C(=C\CCc1ccoc1)CC/C=C(\C)CCCNc1ccc(F)cc1	9.6% (active)
Cc1cc(NS(=O)(=O)c2ccc(NC(=O)COc3ccc(-c4cc5ccccc5[nH]4)cc3)cc2)no1	7.86% (active)
Cc1cc2[nH]c(=O)c3c4ncccc4cn3c2cc1C	37.2%
COc1cccc(C2C(C#N)=C(N)Oc3cc(OCCCCCC[P+](c4ccccc4)(c4ccccc4)c4ccccc4)ccc32)c1 (stereo not given)	-39.6% (active)
COc1cc2c(c(OC)c1OC)CCC(c1cccc(C(=O)Nc3ccc(Br)cc3)c1)O2 (stereo not given)	73.1%
COc1cc(F)c(F)c(Nc2ccc(I)cc2F)c1NS(=O)(=O)C1(C[C@H](O)CO)CC1	23.9%
COc1cc2c(cc1[N+](=O)[O-])-c1ccc([N+](=O)[O-])cc1/C2=N\O	89.5%
COc1cc(-c2nc3ccccc3s2)ccc1OCc1nc2n(n1)S(=O)(=O)c1ccccc1N2C	79.2%
N/C(=N\c1nc2ccccc2s1)NC(=O)Nc1cccc2ccccc12	-26.8% (active)
O=C(N/N=C/c1ccccc1Cl)c1ccccc1Nc1ccnc(C(F)(F)F)c1	-20.1% (active)
CN(C)CC1(C)Cc2ccsc2C1O (stereo not given)	93%
CC#Cc1nc(Nc2cc(C)[nH]n2)c2ccccc2n1	4.13% [100 µM] (active)
NC(=O)NC(=O)/C=C/C(=O)OCCCl	91.6%
CCOC(=O)CCCS(C)(=O)=O	117%
COc1cc(-c2nc(C(=O)Nc3ccc(C)cc3)nn2-c2ccc(F)c(F)c2)cc(OC)c1OC	100%
Cc1ccc(N=C=C(c2ccccc2)c2ccccc2)cc1	18.6%
